Experimental data reported in paper PMC7862700, “An all-to-all approach to the identification of sequence-specific readers for epigenetic DNA modifications on cytosine”.

What was measured:
Test in all cases: DAPPL (digital affinity profiling via proximity ligation, sequencing); 10 mM Tris-HCl pH 7.5, 50 mM NaCl, 1 mM DTT, 4% glycerol, room temperature, 30 min; GST-TFs on glutathione beads, 16-mer random dsDNA library, 0.1% formaldehyde crosslink after washing; high values mean tight binding
Details in all cases: protein: recombinant; tags: N-terminal GST; dsDNA, one strand shown
[1] = target: T1, FLI1 (Homo sapiens, UniProt Q01543 1-452)
T1 sequence: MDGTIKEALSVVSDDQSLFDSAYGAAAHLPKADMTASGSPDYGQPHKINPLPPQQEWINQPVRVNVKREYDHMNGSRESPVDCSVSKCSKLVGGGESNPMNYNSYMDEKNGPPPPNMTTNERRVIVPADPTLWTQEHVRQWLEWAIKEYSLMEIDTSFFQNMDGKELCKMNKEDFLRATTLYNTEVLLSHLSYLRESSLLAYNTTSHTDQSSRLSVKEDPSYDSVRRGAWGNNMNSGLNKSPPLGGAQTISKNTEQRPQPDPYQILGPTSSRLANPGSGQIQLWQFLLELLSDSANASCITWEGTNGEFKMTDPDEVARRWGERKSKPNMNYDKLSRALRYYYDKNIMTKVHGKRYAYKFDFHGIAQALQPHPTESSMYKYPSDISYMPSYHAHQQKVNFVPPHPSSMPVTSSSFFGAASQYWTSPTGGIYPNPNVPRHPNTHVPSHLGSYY
In short: (§1)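 GST fusions of human transcription factors were expressed in yeast and captured with glutathione beads. Once given DNA barcodes and pooled alongside a tag-only sample, they were incubated for 30 min at room temperature with 200 nmole of a random double-stranded 16-mer DNA library in Tris/NaCl/DTT/glycerol buffer, then washed, crosslinked (0.1% formaldehyde), proximity-ligated, PCR-amplified and sequenced on an Illumina NextSeq500. The binding signal of each hexamer is its read frequency for a factor divided by its frequency for the tag-only sample.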

[2] = target: T2, ELK1 (Homo sapiens, UniProt P19419 1-428)
T2 sequence: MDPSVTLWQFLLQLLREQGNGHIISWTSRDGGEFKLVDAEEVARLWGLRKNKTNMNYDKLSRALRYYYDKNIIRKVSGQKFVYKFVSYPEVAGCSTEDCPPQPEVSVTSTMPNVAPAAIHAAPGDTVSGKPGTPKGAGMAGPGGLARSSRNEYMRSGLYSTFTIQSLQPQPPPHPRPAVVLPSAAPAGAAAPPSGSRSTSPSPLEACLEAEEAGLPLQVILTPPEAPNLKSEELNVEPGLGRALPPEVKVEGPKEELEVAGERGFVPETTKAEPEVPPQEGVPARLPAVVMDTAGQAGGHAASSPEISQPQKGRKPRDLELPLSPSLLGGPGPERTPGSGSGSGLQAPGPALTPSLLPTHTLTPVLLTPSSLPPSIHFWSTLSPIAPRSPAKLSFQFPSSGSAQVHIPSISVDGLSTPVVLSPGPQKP
In short: as §1

[3] = target: T3, GABPA (Homo sapiens, UniProt Q06546 1-454)
T3 sequence: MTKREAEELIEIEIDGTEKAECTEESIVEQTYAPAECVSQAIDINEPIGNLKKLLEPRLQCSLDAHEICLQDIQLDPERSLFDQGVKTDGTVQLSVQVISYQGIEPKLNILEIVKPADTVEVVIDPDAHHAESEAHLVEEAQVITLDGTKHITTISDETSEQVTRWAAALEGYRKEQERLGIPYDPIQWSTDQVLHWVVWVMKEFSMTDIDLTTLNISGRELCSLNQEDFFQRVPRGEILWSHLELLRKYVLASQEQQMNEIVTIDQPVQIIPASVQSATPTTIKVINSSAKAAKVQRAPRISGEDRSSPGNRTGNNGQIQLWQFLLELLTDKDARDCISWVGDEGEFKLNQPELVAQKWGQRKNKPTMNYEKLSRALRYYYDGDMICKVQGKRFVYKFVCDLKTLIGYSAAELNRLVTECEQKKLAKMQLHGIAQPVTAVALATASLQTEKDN
In short: as §1

[4] = target: T4, ERG (Homo sapiens, UniProt P11308 1-479)
T4 sequence: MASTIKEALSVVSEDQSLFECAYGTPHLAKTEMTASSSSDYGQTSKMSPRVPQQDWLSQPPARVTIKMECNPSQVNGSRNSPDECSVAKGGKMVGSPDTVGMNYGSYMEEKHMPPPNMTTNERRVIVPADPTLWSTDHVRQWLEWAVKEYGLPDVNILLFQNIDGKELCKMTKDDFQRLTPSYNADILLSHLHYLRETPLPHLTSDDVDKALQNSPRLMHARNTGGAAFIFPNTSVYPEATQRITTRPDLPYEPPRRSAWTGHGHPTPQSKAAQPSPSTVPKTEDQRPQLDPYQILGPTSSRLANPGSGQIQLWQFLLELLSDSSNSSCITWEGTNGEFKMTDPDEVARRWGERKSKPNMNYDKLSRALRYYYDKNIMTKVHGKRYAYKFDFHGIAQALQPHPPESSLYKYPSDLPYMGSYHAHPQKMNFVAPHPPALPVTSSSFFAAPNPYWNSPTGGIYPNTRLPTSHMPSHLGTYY
In short: as §1

[5] = target: ELF1 (Homo sapiens, UniProt P32519 1-619)
In short: as §1

[6] = target: T5, EHF (Homo sapiens, UniProt Q9NZC4 1-300)
T5 sequence: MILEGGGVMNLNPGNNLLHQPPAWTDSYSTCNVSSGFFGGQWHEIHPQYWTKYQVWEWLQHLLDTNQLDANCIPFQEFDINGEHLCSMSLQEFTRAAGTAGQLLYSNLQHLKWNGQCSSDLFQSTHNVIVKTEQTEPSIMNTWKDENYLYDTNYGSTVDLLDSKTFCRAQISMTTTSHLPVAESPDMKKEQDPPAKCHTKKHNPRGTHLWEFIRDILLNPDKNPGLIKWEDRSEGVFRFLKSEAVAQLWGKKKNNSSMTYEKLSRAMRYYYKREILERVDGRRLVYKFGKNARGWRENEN
In short: as §1

[7] = target: SPI1 (Homo sapiens, UniProt P17947 1-270)
In short: as §1

[8] = target: SPIB (Homo sapiens, UniProt Q01892 1-262)
In short: as §1

[9] = target: T6, ELK3 (Homo sapiens, UniProt P41970 1-407)
T6 sequence: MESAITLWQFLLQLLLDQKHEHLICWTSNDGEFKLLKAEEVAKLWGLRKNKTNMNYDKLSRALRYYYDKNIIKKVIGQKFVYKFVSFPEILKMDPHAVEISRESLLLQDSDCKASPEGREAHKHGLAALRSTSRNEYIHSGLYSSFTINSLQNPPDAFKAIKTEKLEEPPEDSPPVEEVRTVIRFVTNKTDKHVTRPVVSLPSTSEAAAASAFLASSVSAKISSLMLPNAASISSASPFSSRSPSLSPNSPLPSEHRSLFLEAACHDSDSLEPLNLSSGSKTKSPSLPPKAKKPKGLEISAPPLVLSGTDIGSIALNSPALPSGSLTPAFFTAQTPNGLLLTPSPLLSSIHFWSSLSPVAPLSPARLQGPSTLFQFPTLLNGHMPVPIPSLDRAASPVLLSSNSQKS
In short: as §1

Sequence of SPIB (Q01892 whole entry): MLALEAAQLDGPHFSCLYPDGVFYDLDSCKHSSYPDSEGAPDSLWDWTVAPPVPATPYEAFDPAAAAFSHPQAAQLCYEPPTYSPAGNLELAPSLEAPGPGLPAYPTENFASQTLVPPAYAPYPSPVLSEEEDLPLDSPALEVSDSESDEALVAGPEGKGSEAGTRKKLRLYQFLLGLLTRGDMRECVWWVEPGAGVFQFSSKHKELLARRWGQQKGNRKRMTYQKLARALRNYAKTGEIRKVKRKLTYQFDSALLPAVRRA
Sequence of ELF1 (P32519 whole entry): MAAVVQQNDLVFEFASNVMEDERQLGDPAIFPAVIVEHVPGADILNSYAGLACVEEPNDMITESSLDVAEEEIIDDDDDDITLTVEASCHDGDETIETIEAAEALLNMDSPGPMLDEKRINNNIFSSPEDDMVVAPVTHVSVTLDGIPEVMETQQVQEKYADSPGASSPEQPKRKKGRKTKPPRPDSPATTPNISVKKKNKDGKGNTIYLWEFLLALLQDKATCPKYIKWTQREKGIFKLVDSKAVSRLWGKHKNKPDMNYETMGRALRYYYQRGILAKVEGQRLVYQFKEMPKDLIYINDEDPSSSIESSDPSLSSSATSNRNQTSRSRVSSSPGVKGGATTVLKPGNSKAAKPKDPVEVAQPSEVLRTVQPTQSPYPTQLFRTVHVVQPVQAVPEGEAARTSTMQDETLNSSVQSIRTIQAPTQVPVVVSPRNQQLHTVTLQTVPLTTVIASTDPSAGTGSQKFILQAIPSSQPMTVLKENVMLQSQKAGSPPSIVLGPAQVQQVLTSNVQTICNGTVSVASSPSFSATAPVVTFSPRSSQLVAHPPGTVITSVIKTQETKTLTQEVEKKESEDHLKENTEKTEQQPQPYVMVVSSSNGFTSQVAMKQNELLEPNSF

Question: What does the source list for CCTCTA?
Answer: binding signal [1]: 1.24 fold enrichment (6-mer frequency, TF over GST control); binding signal [2]: 1.48 fold enrichment (6-mer frequency, TF over GST control); binding signal [3]: 1.39 fold enrichment (6-mer frequency, TF over GST control); binding signal [4]: 1.32 fold enrichment (6-mer frequency, TF over GST control); binding signal [5]: 1.42 fold enrichment (6-mer frequency, TF over GST control); binding signal [6]: 1.31 fold enrichment (6-mer frequency, TF over GST control); binding signal [7]: 1.33 fold enrichment (6-mer frequency, TF over GST control); binding signal [8]: 1.38 fold enrichment (6-mer frequency, TF over GST control); binding signal [9]: 1.32 fold enrichment (6-mer frequency, TF over GST control)

Question: What does the source list for GACTCC?
Answer: binding signal [1]: 1.35 fold enrichment (6-mer frequency, TF over GST control); binding signal [2]: 1.23 fold enrichment (6-mer frequency, TF over GST control); binding signal [3]: 1.29 fold enrichment (6-mer frequency, TF over GST control); binding signal [4]: 1.3 fold enrichment (6-mer frequency, TF over GST control); binding signal [5]: 1.35 fold enrichment (6-mer frequency, TF over GST control); binding signal [6]: 1.37 fold enrichment (6-mer frequency, TF over GST control); binding signal [7]: 1.35 fold enrichment (6-mer frequency, TF over GST control); binding signal [8]: 1.38 fold enrichment (6-mer frequency, TF over GST control); binding signal [9]: 1.25 fold enrichment (6-mer frequency, TF over GST control)

Question: What does the source list for ATCAAC?
Answer: binding signal [1]: 1.12 fold enrichment (6-mer frequency, TF over GST control); binding signal [2]: 1.19 fold enrichment (6-mer frequency, TF over GST control); binding signal [3]: 1.19 fold enrichment (6-mer frequency, TF over GST control); binding signal [4]: 1.07 fold enrichment (6-mer frequency, TF over GST control); binding signal [5]: 1.13 fold enrichment (6-mer frequency, TF over GST control); binding signal [6]: 1.12 fold enrichment (6-mer frequency, TF over GST control); binding signal [7]: 1.08 fold enrichment (6-mer frequency, TF over GST control); binding signal [8]: 1.1 fold enrichment (6-mer frequency, TF over GST control); binding signal [9]: 1.21 fold enrichment (6-mer frequency, TF over GST control)

Question: Which binding signal [1] does the source give for TGATGC here?
Answer: 1.49 fold enrichment (6-mer frequency, TF over GST control)

Question: What about the binding signal [2] of the same sequence?
Answer: 1.63 fold enrichment (6-mer frequency, TF over GST control)

Question: And the binding signal [3]?
Answer: 1.65 fold enrichment (6-mer frequency, TF over GST control)

Question: What about the binding signal [4] of the same sequence?
Answer: 1.4 fold enrichment (6-mer frequency, TF over GST control)

Question: What about the binding signal [5] of the same sequence?
Answer: 1.64 fold enrichment (6-mer frequency, TF over GST control)

Question: And the binding signal [6]?
Answer: 1.58 fold enrichment (6-mer frequency, TF over GST control)

Question: And the binding signal [7]?
Answer: 1.42 fold enrichment (6-mer frequency, TF over GST control)

Question: And the binding signal [8]?
Answer: 1.47 fold enrichment (6-mer frequency, TF over GST control)

Question: What about the binding signal [9] of the same sequence?
Answer: 1.72 fold enrichment (6-mer frequency, TF over GST control)

Question: Which binding signal [1] does the source give for CTGAAC here?
Answer: 1.35 fold enrichment (6-mer frequency, TF over GST control)

Question: What about the binding signal [2] of the same sequence?
Answer: 1.41 fold enrichment (6-mer frequency, TF over GST control)

Question: What about the binding signal [3] of the same sequence?
Answer: 1.37 fold enrichment (6-mer frequency, TF over GST control)

Question: What about the binding signal [4] of the same sequence?
Answer: 1.4 fold enrichment (6-mer frequency, TF over GST control)

Question: And the binding signal [5]?
Answer: 1.37 fold enrichment (6-mer frequency, TF over GST control)

Question: And the binding signal [6]?
Answer: 1.35 fold enrichment (6-mer frequency, TF over GST control)

Question: And the binding signal [7]?
Answer: 1.36 fold enrichment (6-mer frequency, TF over GST control)

Question: What about the binding signal [8] of the same sequence?
Answer: 1.42 fold enrichment (6-mer frequency, TF over GST control)

Question: What about the binding signal [9] of the same sequence?
Answer: 1.2 fold enrichment (6-mer frequency, TF over GST control)

Question: What does the source list for CTCAAC?
Answer: binding signal [1]: 1.25 fold enrichment (6-mer frequency, TF over GST control); binding signal [2]: 1.32 fold enrichment (6-mer frequency, TF over GST control); binding signal [3]: 1.33 fold enrichment (6-mer frequency, TF over GST control); binding signal [4]: 1.24 fold enrichment (6-mer frequency, TF over GST control); binding signal [5]: 1.26 fold enrichment (6-mer frequency, TF over GST control); binding signal [6]: 1.18 fold enrichment (6-mer frequency, TF over GST control); binding signal [7]: 1.18 fold enrichment (6-mer frequency, TF over GST control); binding signal [8]: 1.19 fold enrichment (6-mer frequency, TF over GST control); binding signal [9]: 1.28 fold enrichment (6-mer frequency, TF over GST control)

Question: How did the binding signal [1] turn out when TTCCAT was run?
Answer: 1.38 fold enrichment (6-mer frequency, TF over GST control)

Question: And the binding signal [2]?
Answer: 1.29 fold enrichment (6-mer frequency, TF over GST control)

Question: And the binding signal [3]?
Answer: 1.22 fold enrichment (6-mer frequency, TF over GST control)

Question: What about the binding signal [4] of the same sequence?
Answer: 1.25 fold enrichment (6-mer frequency, TF over GST control)

Question: And the binding signal [5]?
Answer: 1.33 fold enrichment (6-mer frequency, TF over GST control)

Question: What about the binding signal [6] of the same sequence?
Answer: 1.28 fold enrichment (6-mer frequency, TF over GST control)

Question: What about the binding signal [7] of the same sequence?
Answer: 1.34 fold enrichment (6-mer frequency, TF over GST control)

Question: What about the binding signal [8] of the same sequence?
Answer: 1.32 fold enrichment (6-mer frequency, TF over GST control)

Question: What about the binding signal [9] of the same sequence?
Answer: 1.28 fold enrichment (6-mer frequency, TF over GST control)
